Reference: PubChem BioAssay AID602340 (Broad Institute, 2012)
Hit rate of the full screen: of about 330,000 compounds, about 2,600 (0.79%) were called active. The list comes from a sample in which actives are over-represented; it also holds similar structures and randomly drawn compounds. Unmarked numbers belong to inactive results.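 The calls were made as follows: active = mean ATP rescue above about 67%, or every replicate alone reaching that limit (limit read from the data, passing the limit was not always enough); inconclusive = no clear call, values can overlap the other calls; inactive = mean under the limit and some replicate under it.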

Assay: protection of differentiated C2C12 cells from simvastatin – single point, plate reader, primary screen (AID 602340);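 also: myotubes were challenged with 10 µM simvastatin during compound exposure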
Details: C2C12 myotubes + simvastatin, ATP luminescence, 48 h; at 7.49 µM; hits give high values; scaled: DMSO 0, geranylgeraniol control 100

Row | SMILES | rescue of ATP level
1 | C[C@@H]1CN([C@H](C)CO)C(=O)Cc2cc(NC(=O)Cn3cnnn3)ccc2O[C@H]1CN(C)CC1CCCCC1 | 19.6%
2 | C/C=C/c1ccc2c(c1)O[C@@H](CN(C)C(=O)c1ccncc1)[C@@H](C)CN([C@H](C)CO)S2(=O)=O | -3.45%
3 | COC(=O)c1ccc(CN2C(=O)NC(c3ccccc3)(c3ccccc3)C2=O)o1 | 1.69%
4 | C[C@@H]1CCCCO[C@@H](CN(C)C(=O)NC2CCCCC2)[C@H](C)CN([C@H](C)CO)C(=O)c2cc(NC(=O)Nc3cccc4ccccc34)ccc2O1 | -71%
5 | CN1c2ccc(-c3ccccc3)cc2[C@@H]2[C@@H](CCN2C(=O)NC2CCCC2)[C@H]1CO | -5.4%
6 | Cc1nn(Cc2ccccc2Cl)c(C)c1NC(=O)Cn1nc([N+](=O)[O-])c(Cl)c1C | 13.1%
7 | COc1cccc(NC(=O)CN(C)C(=O)/C=C/c2cn(-c3ccccc3)nc2-c2cccs2)c1 | -0.997%
8 | CCOc1ccc(NC(=O)CN(C)C(=O)Cc2sc(C)nc2-c2ccc(F)cc2)cc1OCC | 8.47%
9 | CC1(C(=O)O)CCCN(C(=O)/C=C/c2ccccc2)C1 (stereo not drawn) | 2.47%
10 | CO[C@@H]1CN(C)C(=O)c2cc(NC(=O)NC3CCCCC3)ccc2OC[C@H](C)N(CC2CCOCC2)C[C@H]1C | -0.27%
11 | CCCNC(=O)N[C@@H]1C=C[C@H](CC(=O)NC2CCC2)O[C@H]1CO | 1.32%
12 | CC(C)Cn1c(SCC(=O)Nc2ccc(Cl)cc2F)nc(O)cc1=O | 95.3% (active)
13 | Cc1noc(C)c1NC(=O)Nc1ccc2c(c1)CC(=O)N([C@@H](C)CO)C[C@H](C)[C@@H](CN(C)C(=O)Nc1ccc3c(c1)OCO3)O2 | -8.55%
14 | O=C(C[C@H]1CC[C@@H](NC(=O)Nc2cc(F)ccc2F)[C@@H](CO)O1)NCc1ccncn1 | -2.36%
15 | CO[C@H]1CN(C)C(=O)c2ccc(NC(C)=O)cc2OC[C@H](C)N(C(=O)c2ccccc2)C[C@H]1C | 3.84%
16 | O=C(N[C@H]1CC[C@H](CCNS(=O)(=O)c2ccc(F)cc2)O[C@H]1CO)C1CCCC1 | 6.44%
17 | COc1ccccc1-c1cn(CC[C@@H]2CC[C@@H](NC(=O)c3ccccc3F)[C@H](CO)O2)nn1 | 6.43%
18 | O=C(C[C@H]1C[C@@H]2c3cc(NC(=O)CC4CC4)ccc3O[C@@H]2[C@H](CO)O1)NCc1cccnc1 | -11%
19 | CC(OC(=O)c1ccc2noc(-c3ccccc3)c2c1)C(N)=O (stereo not drawn) | 20.5%

Row | SMILES | rescue of ATP level
20 | Cc1ccc(S(=O)(=O)N(C)CC(=O)NC2CCCC2)cc1 | 96.1% (active)
21 | COc1ccc(NCCc2ccccn2)cc1 | -1.75%
22 | C[C@@H]1CCCCO[C@H](CN(C)C(=O)Nc2cccc3ccccc23)[C@@H](C)CN([C@H](C)CO)C(=O)c2cc(NS(=O)(=O)c3cccs3)ccc2O1 | -12.1%
23 | CC(C)OCCCNC(=O)CN1C(=O)/C(=C/c2ccccc2F)Oc2ccccc21 | -11.5%
24 | CCOc1ccc(Nc2nc(Cc3nnc(SCC(=O)c4ccc(C)cc4)o3)cs2)cc1 | 76.7% (active)
25 | Cc1cccc2c(=O)n3c(nc12)CCCCC3 | 66.7% (active)
26 | C[C@@H]1CN([C@@H](C)CO)C(=O)c2cccc(NC(=O)Nc3ccc(F)cc3)c2O[C@H]1CN(C)C(=O)Nc1ccc(F)cc1 | 18.2%
27 | CO[C@H]1CN(C)C(=O)c2ccc(NS(C)(=O)=O)cc2OC[C@@H](C)N(Cc2ccccc2)C[C@@H]1C | 7.75%
28 | COc1ccc(C)cc1NC(=O)NCc1ccccn1 | -3.96%
29 | O=C(NCc1ccc(Cl)c(Cl)c1)c1cccnc1 | 106% (active)
30 | C[C@@H]1CN([C@H](C)CO)C(=O)Cc2cc(NC(=O)CCC(F)(F)F)ccc2O[C@@H]1CN(C)Cc1ccncc1 | -15.3%
31 | COc1ccc2[nH]c(=O)c(CNc3ccc(C)c(C)c3)cc2c1 | 100% (active)
32 | COc1ccc2cc(C(=O)O)n(CC(=O)c3ccccc3)c2c1 | 107% (active)
33 | COc1ccc(C(O)c2nc(-c3ccc(OC)nc3)cs2)cc1 (stereo not drawn) | 4.92%
34 | Cc1ccc(S(=O)(=O)N/N=C\c2cc3c(cc2[N+](=O)[O-])OCO3)cc1 | 2.88%
35 | CCCNC(=O)N1[C@@H]2CN(C)c3ccccc3[C@@H]2[C@@H]1CO | 9.21%
36 | Cc1noc(C)c1NC(=O)N(C)C[C@@H]1Oc2ccc(NS(=O)(=O)c3ccc(F)cc3)cc2CC(=O)N([C@@H](C)CO)C[C@H]1C | -7.19%
37 | CN1C(C(=O)NCc2ccco2)CC2Cn3c(nc4ccccc43)C21 (stereo not drawn) | 2.87%
38 | CCC(=O)Nc1ccc2c(c1)OC[C@H](C)N(CC1CCCCC1)C[C@@H](C)[C@H](OC)CN(C)C2=O | 13.2%
